Data from PubChem BioAssay AID720650 (Broad Institute, 2013).
Values without a mark were called inactive. Calls of active or inactive are those of the source. The rule behind the calls is not given here.

Assay: Biochemical counterscreen for C difficile toxins, absence of UDPG, inhibitor dose response (AID 720650)
Details: series mostly up to 19.5 µM
In the case of `COC(=O)Cc1ccc(NC(=S)NCc2ccco2)cc1`, the AC50 is reported as “inactive”. In the case of `CC(=O)Nc1cc(-c2ccc(F)cc2)[nH]n1`, the AC50 is reported as 2.6 µM (active). In the case of `Cc1ccc(CNC(=O)Nc2cccc(C)c2)cc1`, the AC50 is reported as “inactive”. For `CSc1cccc(NC(=O)CCc2ccccc2)c1`, the AC50 was “inactive”. In the case of `CC(C(=O)OCC(=O)c1c(N)n(C)c(=O)n(C)c1=O)N1C(=O)c2ccccc2C1=O` (stereo not drawn), the AC50 is reported as “inactive”. For `C=CC[C@@H](CC(=O)N(CCO)Cc1ccccc1)C(=O)NC[C@@H](OC(=O)[C@@H](CC=C)CC(=O)OC(C)(C)C)c1ccccc1`, the AC50 was “inactive”. In the case of `Oc1ccc(-c2nccs2)cc1`, the AC50 is reported as 10.2 µM (active). For `COCC(=O)N1CC[C@@H]2[C@H]1c1cc(-c3ccccc3)ccc1N(C)[C@H]2CO`, the AC50 was 6.54 µM (active). For `COc1ccc2cc3c(nc2c1)OCC3`, the AC50 was “inactive”. With `CCOCCCNC(=O)C1CCN(S(=O)(=O)c2c(C)noc2/C=C\c2ccc(OC)cc2)CC1` the AC50 was “inactive”. In the case of `COc1cccc(C(=O)COC(=O)c2ccc(NC(=O)c3ccccc3)cc2)c1`, the AC50 is reported as “inactive”. For `Cc1ccc(C(=O)OCC(=O)c2cc(C)n(CC3CCCO3)c2C)cc1` (stereo not drawn), the AC50 was “inactive”. For `CC(=O)Nc1cnc(-c2ccccc2O)cn1`, the AC50 was 15.3 µM (active). For `CN1C(=O)C(c2nnc(Nc3cccc4ccccc34)s2)C2CC1(C)Oc1ccccc12` (stereo not drawn), the AC50 was “inactive”. In the case of `O=C1c2c(O)ccc(O)c2C(=O)c2c(NCCNCCO)ccc(NCCNCCO)c21`, the AC50 is reported as 17.5 µM (active). With `Nc1cc(N)cc(C(=O)OCC(=O)Nc2cc(S(=O)(=O)N3CCCCC3)ccc2Cl)c1` the AC50 was “inactive”. For `O=C(/C=C/c1ccccc1)Nc1cccnc1Cl`, the AC50 was greater than 39 µM. In the case of `O=c1[nH]c(CSc2nnc(Cc3ccccc3)o2)nc2ccccc12`, the AC50 is reported as “inactive”. In the case of `O=C(CCNC(=O)c1ccccc1Cl)N/N=C\c1ccc(O)cc1`, the AC50 is reported as 15.8 µM (active). For `CCOc1ccccc1NC(=O)CCNS(=O)(=O)c1cccc2nonc12`, the AC50 was “inactive”. For `COc1cccc(C(=O)C2CCCN(Cc3ccc(F)cc3)C2)c1` (stereo not drawn), the AC50 was “inactive”. In the case of `CCN(C(=O)COC(=O)c1cccnc1SC)C1CCCCC1`, the AC50 is reported as “inactive”. In the case of `O=C(NCc1ccncc1)[C@@H]1CCCN1C(=O)[C@@H]1CCCN1`, the AC50 is reported as “inactive”. For `CCOc1ccccc1/C=C/c1onc(C)c1S(=O)(=O)N1CCC(C(=O)NC(C)C)CC1`, the AC50 was “inactive”. In the case of `CNC(=O)C1CCN(S(=O)(=O)c2c(C)noc2/C=C/c2ccc(C)cc2)CC1`, the AC50 is reported as “inactive”. With `O=C(CCn1cnc2ccccc21)N/N=C/c1ccc(O)cc1` the AC50 was 12.2 µM (active). For `CC(C)CNC(=O)c1c(F)c(F)c(F)c(F)c1F`, the AC50 was “inactive”. With `O=C(NCc1ccccc1)C1Cc2c(-c3cccc(F)c3)ccnc2O1` (stereo not drawn) the AC50 was “inactive”. In the case of `CCOC(=O)N1CCC(c2cc(=O)n3[nH]c(-c4ccccc4)cc3n2)CC1`, the AC50 is reported as “inactive”. In the case of `Oc1ccc(-c2cn3ccccc3n2)cc1`, the AC50 is reported as 4.42 µM (active). For `COCc1c(Br)c(C)nc(OCC(=O)N/N=C/c2ccc(C)o2)c1C#N`, the AC50 was “inactive”. In the case of `CC(=O)NC(Cc1ccccc1)C(=O)Oc1ccc2ccccc2c1` (stereo not drawn), the AC50 is reported as “inactive”. For `CN(c1ccc(O)cc1)c1nc(-c2cccnc2)cs1`, the AC50 was “inactive”. For `COc1ccc(CNC(=O)C2=CC(c3ccc(C)cc3)=NS(=O)(=O)N2C)cc1`, the AC50 was “inactive”. For `CCCCn1c(CN2CCN(C(=O)c3ccco3)CC2)nc2c1c(=O)n(C)c(=O)n2C`, the AC50 was “inactive”. For `Nc1nnn(CC(=O)N/N=C/c2ccc(O)cc2)n1`, the AC50 was 16.5 µM (active). In the case of `O=C(Nc1ccccc1F)N(Cc1ccc(F)cc1)Cc1nc2ccccc2c(=O)[nH]1`, the AC50 is reported as “inactive”. In the case of `CC(C)CC(=O)N1CCN(Cc2ccc(Br)cc2)CC1`, the AC50 is reported as “inactive”.
